From PubChem BioAssay AID588344 (National Center for Advancing Translational Sciences (NCATS), 2011)
This is one part of the list. Inconclusive results are not listed. Active and inactive are the calls of the source. Calls follow the shape of the dose curve; as a rule, active = well fitted inhibition curve with a large enough effect; inconclusive = small, poorly fitted or top-dose-only effect; inactive = flat fitted curve, though single readings scatter.

target: Histone-lysine N-methyltransferase EHMT2 (Homo sapiens) (UniProt Q96KQ7); assay: qHTS Assay for Inhibitors of Histone Lysine Methyltransferase G9a: Hit Confirmation; settings: G9a H3K9 monomethylation, AlphaScreen, 2 h; also: nearly all actives have a fitted effect of over 65% in size
Sequence (Q96KQ7 913-1193 limits assumed): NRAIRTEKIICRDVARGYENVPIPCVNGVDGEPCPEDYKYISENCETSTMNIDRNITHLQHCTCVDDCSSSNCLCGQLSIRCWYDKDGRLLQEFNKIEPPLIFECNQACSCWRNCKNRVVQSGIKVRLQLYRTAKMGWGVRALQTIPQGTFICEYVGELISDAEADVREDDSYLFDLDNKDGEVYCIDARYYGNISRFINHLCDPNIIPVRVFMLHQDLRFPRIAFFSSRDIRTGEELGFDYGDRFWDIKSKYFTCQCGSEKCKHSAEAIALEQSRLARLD
Excerpt: Methylated lysines, on the N-terminal tails of histone proteins serve as epigenetic markers to recruit factors that can then modify local chromatin structure to lead to functional consequences. G9a and other members of the SUV39 family of the SET domain-containing superfamily of histone lysine methyltransferases (HMT) have been identified to specifically methylate Lys9 of histone H3 (H3K9). G9a catalyzes the mono- and di-methylation of H3K9 in mammalian euchromatic regions, where the resulting H3K9me2 is indicative of transcriptional repression. […] The inhibition of G9a will result in transcriptional activation and work synergistically with DNA methyltransferase and histone deacetylase inhibitors, to kill cancer cells. This qHTS assay for identification of G9a inhibitors is a chemiluminescence based AlphaScreen (PerkinElmer). Methylation of biotinylated-histone peptide is measured through specific antibody-based detection, in conjunction with streptavidin-coated donor and anti-IgG antibody-coated acceptor beads. The method is particularly well suited for detection of inhibitors acting by the desired histone peptide competitive mechanism and is applicable to testing other HMTs. Although AlphaScreen has significant advantages with its utility in a variety of epigenetic target assays, the primary screening data provided in this deposition should be used with caution due to the prevalence of screening artifacts. An AlphaScreen counterscreen is highly recommended to be run against any putative actives to eliminate non specific artifacts. Alternatively, one can use other AlphaScreen assays in PubChem to filter out promiscuous hits. Quinn et al. A chemiluminescence-based method for identification of histone lysine methyltransferase inhibitors. Mol Biosyst 6(5): 782-8. 2010. PMID: 20567762 [2] Baell,Holloway. New substructure filters for removal of pan assay interference compounds (PAINS) from screening libraries and for their exclusion in bioassays. J Med Chem. 53(7):2719-40. 2010. PMID: 20131845 NIH Chemical Genomics Center [NCGC] NIH Molecular Libraries Probe Production Network [MLPCN] MLPCN Grant: MH084681-02 Assay Submitter (PI): Structural Genomic Consortium - Toronto, Peter Brown
To each well, 2 uL of HMT enzyme (final 20 nM) will be added using a nanoliter dispenser. The G9a- and GLP-inhibitor BIX-01294 will be used as an intraplate control, with a 16-point titration in duplicate. A Kalypsys pin-tool will be employed to transfer 23 nL of library compound solution in DMSO to each well. Following a 15 min incubation of enzyme with compounds at room temperature, 1 uL mixture of b-H3K9 peptide substrate (final 500 nM) and SAM cofactor (final 20 uM) will be added. Reactions are allowed to proceed at room temperature for 2 hours. Methylated b-H3K9 peptide product is detected with 0.5 ug/mL rabbit polyclonal anti-monomethyl histone H3K9 antibody (Abcam Inc., Cambridge, MA) and 20 ug/mL each streptavidin-coated donor and anti-rabbit IgG acceptor AlphaScreen beads. Antibody and beads will be added in a 1 uL dispense, for a final volume of 4 uL, and plates will be incubated protected from the light for 10 min at room temperature. Microplates will then be read on an EnVision multilabel plate reader using the 1,536 plate HTS AlphaScreen aperture (excitation time 80 ms, measurement time 240 ms).
Potency is read from the fitted curve at half-maximal effect.

Compound	Potency
CCOC(=O)N1CCN(C(c2cccnc2)c2ccc3cccnc3c2O)CC1 (stereo unspecified)	0.159 µM (active)
CCOC(=O)c1c(NC(=O)COc2cc(C)ccc2C(C)C)sc(C)c1C	5.64 µM (active)
Cc1ccc(-c2cnc(NCc3ccc(C(C)C)cc3)n2C)cc1	31.6 µM (active)
CCOC(=O)c1ccc(-n2c(CCC(=O)O)ccc2-c2ccccc2)cc1	31.6 µM (active)
CC(NC(=O)c1ccco1)C(=O)Nc1nc(-c2ccccn2)cs1 (stereo unspecified)	7.96 µM (active)
CCCCNC(=O)CSc1nc2ccc(NC(=O)CSc3nnc(N)s3)cc2s1	1.42 µM (active)
CCc1ccc(Nc2ncc3c(n2)CC(c2ccco2)CC3=O)cc1 (stereo unspecified)	31.6 µM (active)
COCCCNCC(=O)Nc1sc(C)c(C)c1C(=O)OC	31.6 µM (active)
CCOC(=O)N1CCc2c(sc(NCc3cccc(F)c3)c2C(=O)Nc2ccccc2OCC)C1	4.57 µM (active)
CCn1c(SCC(=O)Nc2cccc(F)c2)nnc1-c1cc2cc(Br)ccc2o1	5.01 µM (active)
CCc1ccc(NC2Nc3cc(C)nn3S2)cc1 (stereo unspecified)	1.78 µM (active)
c1ccc(-c2nnc3n2NC(c2ccc4c(c2)OCO4)S3)cc1 (stereo unspecified)	0.178 µM (active)
CCOc1ccc(NC(=O)c2c(NC(=O)Cc3ccccc3)sc3c2CCCCC3)cc1	4.57 µM (active)
CCOC(=O)c1ccc(NC(=O)CSc2ncccn2)cc1	0.632 µM (active)
CCOc1ccc(NC(=O)c2c(NC(=O)Cc3ccccc3)sc3c2CCC(C)C3)cc1 (stereo unspecified)	2.57 µM (active)
Cc1ccccc1C(=O)Nc1ccc(N2CCCCCC2)cc1	2.83 µM (active)
